Test results published in PubChem BioAssay (Tox21).
Records with an inconclusive call do not appear. Activity calls are given as the source filed them. Unless noted, calls come from the whole dose curve.

Assays:
[1] = Nuclear factor erythroid 2-related factor 2/antioxidant responsive element (Nrf2/ARE) small molecule agonists: qHTS cell viability counter screen in human keratinocytes (AID 1919968; active = well fitted curve in the direction sought with a large enough effect in the repeat runs; an effect the other way counts as inactive or inconclusive; note: nearly all actives have a fitted effect of over 55% in size; note: potency is the fitted concentration of half-maximal effect)
In short: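 Measured as CellTiter-Fluor fluorescence, this readout tracks cytotoxicity in the same wells as the ARE-luciferase screen. HaCaT reporter cells (1,500/well) received compounds after a 5 h pre-incubation and were exposed for 23 h.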

[2] = Nuclear factor erythroid 2-related factor 2/antioxidant responsive element (Nrf2/ARE) small molecule agonists: luciferase reporter gene qHTS assay in human keratinocytes (AID 1919969); note: nearly all actives have a fitted effect of over 35% in size
[3] = target: Gonadotropin-releasing hormone receptor (Homo sapiens) (UniProt P30968); assay: Human gonadotropin-releasing hormone receptor (GnRHR) small molecule agonists, calcium flux assay in GnRHR-HEK293 cells (AID 1920063); note: nearly all actives have a fitted effect of over 35% in size
Chain of Gonadotropin-releasing hormone receptor (Homo sapiens) (P30968 whole entry, looked up): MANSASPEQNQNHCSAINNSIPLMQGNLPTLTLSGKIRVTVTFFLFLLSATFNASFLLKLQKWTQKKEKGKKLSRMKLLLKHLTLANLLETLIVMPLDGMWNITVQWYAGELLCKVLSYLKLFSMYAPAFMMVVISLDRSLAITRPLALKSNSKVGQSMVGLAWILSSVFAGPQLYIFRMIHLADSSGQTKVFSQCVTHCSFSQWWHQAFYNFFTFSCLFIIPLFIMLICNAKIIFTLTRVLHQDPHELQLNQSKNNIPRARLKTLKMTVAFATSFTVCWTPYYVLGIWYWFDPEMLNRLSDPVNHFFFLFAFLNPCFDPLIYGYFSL
In short: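 Fluorescence kinetics (480 nm excitation, 540 nm emission; 3 min, 1 s steps) report calcium mobilisation in human GnRHR-HEK293 cells in agonist mode. Dye incubation: 1 h, 37 C.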

[4] = target: KiSS-1 receptor (Homo sapiens) (UniProt Q969F8); assay: Human kisspeptin (KISS1R) small molecule agonists, calcium flux assay in KISS1R-HEK293 cells (AID 1920064; active = well fitted curve in the direction sought with a large enough effect in the repeat runs; an effect the other way counts as inactive or inconclusive)
Chain of KiSS-1 receptor (Homo sapiens) (Q969F8 whole entry, looked up): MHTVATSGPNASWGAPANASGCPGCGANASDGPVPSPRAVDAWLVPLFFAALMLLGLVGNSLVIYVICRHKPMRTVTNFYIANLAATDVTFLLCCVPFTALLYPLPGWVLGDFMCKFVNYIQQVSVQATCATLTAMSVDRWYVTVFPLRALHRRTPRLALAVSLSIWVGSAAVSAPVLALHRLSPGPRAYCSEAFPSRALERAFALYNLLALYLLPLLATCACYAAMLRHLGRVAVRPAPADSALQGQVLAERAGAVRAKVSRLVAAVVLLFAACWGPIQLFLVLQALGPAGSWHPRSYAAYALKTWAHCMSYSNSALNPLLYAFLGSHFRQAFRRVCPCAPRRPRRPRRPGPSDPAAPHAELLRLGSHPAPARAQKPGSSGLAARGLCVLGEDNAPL
In short: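 Measures KISS1R agonism through calcium-sensitive dye fluorescence in stably transfected HEK293 cells, read for 3 min after pin-tool compound delivery; 15-point titrations in triplicate.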

[5] = G protein-coupled receptor (GPCR) small molecule agonists, calcium flux assay: HEK293 wild type cell line counter screen (AID 1920065)
In short: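 Readout: fluorescence at 480 nm excitation/540 nm emission, sampled at 1 s intervals for 3 min. Cells had been cultured 18 h, then dye-loaded 1 h at 37 C before compound or ATP addition.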

[6] = p53 small molecule agonists, cell-based qHTS assay with human liver microsomes (AID 1963577);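 note: p53 response element beta-lactamase reporter cells with liver microsomes plus NADPH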
In short: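 With metabolic activation: human liver microsomes (0.5 mg/mL final) plus NADPH (0.5 mg/mL final) added alongside compounds to p53RE-bla cells; 16 h 37 C exposure; beta-lactamase read by LiveBLAzer fluorescence.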

[7] = p53 small molecule agonists, cell-based qHTS assay with human liver microsomes: qHTS cell viability counter screen (AID 1963579); note: nearly all actives have a fitted effect of over 45% in size
In short: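 Metabolic activation used human liver microsomes and NADPH, both 0.5 mg/mL final, over 16 hours at 37 C on p53RE-bla cells (4,000/well). Cytotoxicity measured by CellTiter-Glo luminescence, 30 min at room temperature.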

[8] = p53 small molecule agonists, cell-based qHTS assay with rat liver microsomes: qHTS cell viability counter screen (AID 1963580); note: nearly all actives have a fitted effect of over 45% in size
In short: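 p53RE-bla HCT-116 cells (4,000/well) rested 5 h at 37 C, then given Tox21 compounds in DMSO with rat liver microsomes (0.5 mg/mL final) plus NADPH (0.5 mg/mL final) for 16 h at 37 C. Viability read by CellTiter-Glo luminescence after 30 min at room temperature.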

[9] = p53 small molecule agonists, cell-based qHTS assay: qHTS cell viability counter screen (AID 1963581); note: nearly all actives have a fitted effect of over 45% in size
In short: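 In the same plates used for the p53 bla reporter, HCT-116 cells given compounds for 16 h at 37 C received CellTiter-Glo; luminescence was recorded 30 min later at room temperature.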

[10] = p53 small molecule agonists, cell-based qHTS assay (AID 1963582; active = well fitted activation curve with a large enough effect in the signal ratio in the repeat runs, not every such curve was filed as active; the % refers to the signal ratio)
In short: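 Compounds are pin-transferred in DMSO onto p53RE-bla cells and incubated 16 h at 37 C. The B/G FRET beta-lactamase substrate is then applied for 2 h at RT and fluorescence recorded.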

[11] = target: 5-hydroxytryptamine receptor 2A (Homo sapiens) (UniProt P28223); assay: 5-hydroxytryptamine receptor 2A (HTR2A) small molecule agonists, cell-based qHTS assay (AID 1963587); note: nearly all actives have a fitted effect of over 30% in size
Chain of 5-hydroxytryptamine receptor 2A (Homo sapiens) (P28223 whole entry, looked up): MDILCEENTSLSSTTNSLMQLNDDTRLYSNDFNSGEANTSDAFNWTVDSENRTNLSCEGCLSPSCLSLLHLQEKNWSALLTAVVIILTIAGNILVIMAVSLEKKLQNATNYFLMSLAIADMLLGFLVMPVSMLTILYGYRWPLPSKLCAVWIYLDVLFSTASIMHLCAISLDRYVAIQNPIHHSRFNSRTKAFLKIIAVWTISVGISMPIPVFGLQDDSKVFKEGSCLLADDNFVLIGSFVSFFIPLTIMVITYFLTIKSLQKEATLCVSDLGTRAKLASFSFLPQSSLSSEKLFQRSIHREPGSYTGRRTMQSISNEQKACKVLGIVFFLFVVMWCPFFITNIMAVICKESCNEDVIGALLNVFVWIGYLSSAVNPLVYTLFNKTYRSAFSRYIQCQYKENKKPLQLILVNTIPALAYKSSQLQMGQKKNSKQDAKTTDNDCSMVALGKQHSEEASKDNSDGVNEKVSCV
In short: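 HTR2A-CHO cells, plated 18 h at 37 C/5% CO2, dye-loaded 1 h at 37 C; compounds in DMSO added by pin tool (agonist mode). Intracellular calcium flux read as kinetic fluorescence on FDSS over 2 min at 1 s intervals.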

[12] = target: Muscarinic acetylcholine receptor M1 (Homo sapiens) (UniProt P11229); assay: Cholinergic receptor muscarinic 1 (CHRM1) small molecule antagonists, cell-based qHTS assay (AID 1963588); note: nearly all actives have a fitted effect of over 40% in size
Chain of Muscarinic acetylcholine receptor M1 (Homo sapiens) (P11229 whole entry, looked up): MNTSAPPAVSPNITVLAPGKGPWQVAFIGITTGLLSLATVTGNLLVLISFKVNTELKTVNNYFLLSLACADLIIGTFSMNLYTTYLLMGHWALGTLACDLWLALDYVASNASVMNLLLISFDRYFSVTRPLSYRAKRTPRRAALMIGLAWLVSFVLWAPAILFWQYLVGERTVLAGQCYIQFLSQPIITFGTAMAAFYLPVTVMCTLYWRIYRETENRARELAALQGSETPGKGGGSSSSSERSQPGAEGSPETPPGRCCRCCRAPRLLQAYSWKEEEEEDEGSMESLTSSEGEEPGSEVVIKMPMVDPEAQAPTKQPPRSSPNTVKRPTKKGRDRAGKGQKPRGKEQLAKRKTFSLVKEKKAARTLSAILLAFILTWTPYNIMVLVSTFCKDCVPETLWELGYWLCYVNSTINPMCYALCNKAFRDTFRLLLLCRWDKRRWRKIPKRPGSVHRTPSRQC
In short: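 CHRM1-CHO calcium-flux assay, antagonist mode. Cells were seeded 18 h, dye-loaded 1 h at 37 C and given compound for 5 min at RT, then acetylcholine was added at 50nM. FDSS fluorescence was read 3 min; 15 concentrations, three runs.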

[13] = target: Muscarinic acetylcholine receptor M1 (Homo sapiens) (UniProt P11229); assay: Cholinergic receptor muscarinic 1 (CHRM1) small molecule agonists, cell-based qHTS assay (AID 1963589); note: nearly all actives have a fitted effect of over 35% in size
In short: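 Each compound was tested at 15 concentrations across three independent runs on dye-loaded CHO cells stably expressing human CHRM1, reading intracellular calcium fluorescence kinetically at 1 sec intervals.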

[14] = cAMP Responsive Elements (CRE) small molecule agonists, cell-based qHTS assay (AID 1963590); note: potency is the fitted concentration of half-maximal effect
In short: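 Cell line: CRE-bla HEK 293T; medium DMEM/10% dialyzed FBS/0.1 mM NEAA/1 mM pyruvate/25 mM HEPES; 3 h compound exposure; beta-lactamase FRET readout after 2 h substrate loading at RT.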

[15] = target: Beta-2 adrenergic receptor (Homo sapiens) (UniProt P07550); assay: Adrenergic beta2 receptor (ADRB2) small molecule antagonists, cell-based qHTS assay (AID 1963592); note: series mostly up to about 92 µM; nearly all actives have a fitted effect of over 50% in size
Chain of Beta-2 adrenergic receptor (Homo sapiens) (P07550 whole entry, looked up): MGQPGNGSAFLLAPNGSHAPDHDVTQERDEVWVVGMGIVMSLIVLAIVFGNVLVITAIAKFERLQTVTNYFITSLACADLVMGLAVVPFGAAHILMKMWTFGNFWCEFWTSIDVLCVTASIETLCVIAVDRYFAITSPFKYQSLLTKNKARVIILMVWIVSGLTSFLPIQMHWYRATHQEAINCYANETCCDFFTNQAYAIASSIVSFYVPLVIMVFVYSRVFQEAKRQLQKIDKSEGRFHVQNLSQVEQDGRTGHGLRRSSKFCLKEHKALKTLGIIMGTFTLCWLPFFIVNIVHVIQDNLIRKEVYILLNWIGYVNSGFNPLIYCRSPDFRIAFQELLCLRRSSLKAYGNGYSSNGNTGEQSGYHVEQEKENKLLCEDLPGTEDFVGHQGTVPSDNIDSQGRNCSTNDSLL
In short: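 Cells (CHO, stable ADRB2 overexpression) incubated 18-20hr at 37C; compounds added from DMSO; agonist mix (1nM isoproterenol, 100uM IBMX, 25uM Ro-20-1724) added; 0.5hr RT; d2-cAMP and anti-cAMP-cryptate added; 1hr RT; 665/615 nm read.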

[16] = target: D(2) dopamine receptor (Homo sapiens) (UniProt P14416); assay: Dopamine D2 receptor (DRD2) small molecule antagonists, cell-based qHTS assay (AID 1963595; active = well fitted inhibition curve with a large enough effect in the signal ratio in the repeat runs, with a control signal flat; the % refers to the signal ratio)
Chain of D(2) dopamine receptor (Homo sapiens) (P14416 whole entry, looked up): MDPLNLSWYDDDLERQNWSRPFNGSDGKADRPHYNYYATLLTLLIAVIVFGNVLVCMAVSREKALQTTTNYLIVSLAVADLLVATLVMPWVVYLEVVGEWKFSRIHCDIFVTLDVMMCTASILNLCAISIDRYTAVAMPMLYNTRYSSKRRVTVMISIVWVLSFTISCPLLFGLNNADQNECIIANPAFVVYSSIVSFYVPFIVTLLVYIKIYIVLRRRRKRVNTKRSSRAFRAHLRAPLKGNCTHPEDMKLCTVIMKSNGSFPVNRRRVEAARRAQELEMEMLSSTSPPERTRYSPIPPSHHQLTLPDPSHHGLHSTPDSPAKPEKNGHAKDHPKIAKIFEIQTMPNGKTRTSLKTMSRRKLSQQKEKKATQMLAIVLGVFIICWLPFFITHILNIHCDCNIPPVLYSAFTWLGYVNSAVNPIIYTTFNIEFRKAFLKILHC
In short: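 DRD2-HEK293; 0.1 mM Ro20-1724; cpd 10 min RT; NKH477 200 nM + quinpirole 12 nM, 30 min RT; HTRF cAMP (cAMP-d2/anti-cAMP cryptate), 665/620 nm ratio after 1 h.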

[17] = p53 small molecule agonists, cell-based qHTS assay with rat liver microsomes (AID 1963578)
In short: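 Metabolic activation by rat liver microsomes and NADPH, each 0.5 mg/mL final, added right after compounds to p53RE-bla reporter cells (4,000/well, plated 5 h earlier). 16 h at 37 C, then LiveBLAzer substrate for 2 h at room temperature in the dark; fluorescence read-out.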

[18] = cAMP Responsive Elements (CRE) small molecule antagonists, cell-based qHTS assay (AID 1963591; active = well fitted inhibition curve with a large enough effect in the signal ratio in the repeat runs, not every such curve was filed as active; the % refers to the signal ratio)
In short: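 Inhibition of NKH477-driven (0.25 uM final) CRE-beta-lactamase signal in HEK293T cells, 3 h compound exposure at 37 °C, detected by FRET substrate fluorescence.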

[19] = target: D(2) dopamine receptor (Homo sapiens) (UniProt P14416); assay: Dopamine D2 receptor (DRD2) small molecule agonists, cell-based qHTS assay (AID 1963594); note: nearly all actives have a fitted effect of over 35% in size
In short: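 HEK293 cells stably expressing DRD2 were cultured 24 h at 37 C, then given Ro20-1724 (0.1 mM final) and compounds for 10 min at room temperature. NKH477 (200nM) was then added for 30 min. cAMP was read by HTRF.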

[20] = target: 5-hydroxytryptamine receptor 2A (Homo sapiens) (UniProt P28223); assay: 5-hydroxytryptamine receptor 2A (HTR2A) small molecule antagonists, cell-based qHTS assay (AID 1963586); note: nearly all actives have a fitted effect of over 45% in size
In short: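 Antagonist-mode intracellular calcium assay: DOI (4 nM) added after 5 min compound pre-incubation at room temperature to dye-loaded HTR2A-CHO cells. Fluorescence followed for 3 min, sampled every second.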
% is set by controls: 0 for no effect and ±100 for the full control effect.

CC(=O)[C@H]1CC[C@H]2[C@@H]3C[C@H](C)C4=CC(=O)CC[C@]4(C)[C@H]3[C@@H](O)C[C@]12C
inactive: Potency [1] | Potency [2] | Potency [3] | outcome [4] | outcome [5] | Potency [6] | Potency [7] | Potency [8] | Potency [9] | Potency [10] | Potency [11] | Potency [12] | Potency [13] | Potency [14] | Potency [15] | Potency [16]

NCC(=O)O
inactive: activity change, negative = cytotoxicity [1] -4.41% [at 19 µM] | activity, positive = activation [2] -0.375% [at 19 µM] | activity change [3] 1.37% [at 11.8 µM, active compounds read high] | activation [4] -0.57% [at 15.8 µM] | activation [5] -1.52% [at 11.8 µM] | activation [6] 0.573% [at 13.5 µM] | activation [17] 1.19% [at 13.6 µM] | activity change, negative = cytotoxicity [9] -0.356% [at 13.5 µM] | activation [10] 0.144% [at 13.5 µM] | activation [14] -1.05% [at 19 µM] | activity change, negative = inhibition [18] 4.57% [at 18.9 µM] | activity change, negative = inhibition [15] -10.5% [at 19 µM] | activation [19] 4.26% [at 19 µM] | activity change, negative = inhibition [16] -7.27% [at 18.9 µM]

CCCCCCCCCCCc1ccccc1
inactive: Potency [1] | Potency [2] | Potency [3] | outcome [4] | outcome [5] | Potency [6] | Potency [7] | Potency [8] | Potency [9] | Potency [10] | Potency [11] | Potency [12] | Potency [13] | Potency [14] | Potency [18] | Potency [15] | Potency [16]

C[C@@]12C(=O)OC(=O)[C@]1(C)C1CCC2O1
inactive: Potency [2] | Potency [3] | outcome [4] | outcome [5] | Potency [6] | Potency [17] | Potency [15] | Potency [19] | Potency [16]
active: Potency [1] 16.8 µM

CNC(=O)c1cnn(-c2nc(N)c3ncn([C@@H]4O[C@H](CO)[C@@H](O)[C@H]4O)c3n2)c1
inactive: Potency [1] | Potency [2] | Potency [3] | outcome [4] | outcome [5] | Potency [6] | Potency [7] | Potency [8] | Potency [9] | Potency [10] | Potency [20] | Potency [11] | Potency [12] | Potency [13] | Potency [15]
active: Potency [14] 11.9 µM

COCCc1ccccn1
inactive: Potency [1] | Potency [2] | Potency [3] | outcome [4] | outcome [5] | Potency [6] | Potency [7] | Potency [8] | Potency [9] | Potency [10] | Potency [11] | Potency [12] | Potency [13] | Potency [14] | Potency [18] | Potency [15] | Potency [19] | Potency [16]

O=S(=O)(Cl)c1c(Cl)cccc1Cl
inactive: Potency [1] | Potency [2] | Potency [3] | outcome [4] | outcome [5] | Potency [6] | Potency [17] | Potency [9] | Potency [20] | Potency [11] | Potency [12] | Potency [13] | Potency [14] | Potency [18] | Potency [15] | Potency [19] | Potency [16]

NC(=O)C1(N2CCCCC2)CCN(CCCC(=O)c2ccc(F)cc2)CC1
inactive: Potency [1] | Potency [2] | Potency [3] | outcome [4] | outcome [5] | Potency [6] | Potency [7] | Potency [8] | Potency [9] | Potency [10] | Potency [11] | Potency [12] | Potency [13] | Potency [14] | Potency [18] | Potency [15] | Potency [19]
